MCF10A rerep: induces DNA re-replication in MCF 10a normal breast cells; MCF 10A DNA re-replication, Hoechst nuclear intensity, 48 h; Potency, µM (titrated, usually from 46.1 µM), without a hit: at the highest dose activity, positive = re-replication, usual class: activators; hit rate 2.9% among 350,000; further: % of control where 0% means no effect; nearly all actives have a fitted effect of over 50% in size
KB-3-1 cytotox: kills parental KB-3-1 adenocarcinoma cells; KB-3-1 viability, CellTiter-Glo ATP luminescence, 72 h; Potency, µM (top dose mostly 46.1 µM), most hits filed as cytotoxic; hit rate 1.4% among 400,000; further: on the % scale 0 is the no-effect control and ±100 the full control effect; nearly all actives have a fitted effect of over 60% in size
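Parental KB-3-1 adenocarcinoma cells in phenol-red-free DMEM with 10% FBS were pin-treated with compounds at several concentrations, incubated 72 h at 37 °C, and viability read by CellTiter-Glo luminescence; concentration-effect curves were fitted after normalization.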
HT1080 IDH1KD tx: HT-1080 IDH1 knockdown cell toxicity (counter line); Potency, µM (highest dose often 46.1 µM), without a hit: top-dose activity, negative = toxicity, actives largely listed as cytotoxic; hit rate 2% among 360,000; HT-1080 IDH1 knockdown viability, ATP luminescence, 48 h;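 further: 0% = DMSO wells and -100% = cell-free medium wells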
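HT-1080-IDH1KD cells (IDH1 knocked down), 750/well in RPMI with 5% FBS, treated with compound 48 h at 37 degrees C. Viability by CellTiter-Glo luminescence, normalised to DMSO and no-cell wells; concentration-response curves classed.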
HT1080NT lethal: kills 2HG-producing HT-1080-NT fibrosarcoma cells | HT-1080-NT fibrosarcoma viability, CellTiter-Glo ATP luminescence, 48 h | hit rate 1.6% among 360,000 | Potency, µM (highest dose often 46.1 µM), without a hit: top-dose activity, negative = less viability, most hits filed as cytotoxic | AID 686970;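 further: NT is the 2HG producing partner of a matched IDH1 knockdown line; 0% = DMSO-treated cells and -100% = media-only wells without cells; nearly all actives have a fitted effect of over 55% in size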
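Toxicity toward the 2HG-producing NT line was scored as %Activity, normalised to DMSO and no-cell wells, from CellTiter-Glo luminescence after 48 hours' treatment.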
KB-V1 MDR tox: kills drug-selected multidrug resistant KB-V1 cells. Potency, µM (series often up to 46.1 µM), usual class: cytotoxic. KB-V1 MDR cells viability, CellTiter-Glo, 72 h. AID 1347076. hit rate 3.4% among 400,000; further: on the % scale 0 is the no-effect control and ±100 the full control effect; nearly all actives have a fitted effect of over 60% in size
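KB-V1 cells (P-gp-expressing MDR subline of KB-3-1) in phenol-red-free DMEM with 10% FBS were exposed to library compounds over a concentration series for 72 h at 37 degrees C. Viability read by CellTiter-Glo luminescence; concentration-effect curves fitted after normalization.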
SW480 rereplic: inducers of DNA re-replication in SW480 colon cancer cells; SW480 DNA re-replication, Hoechst DNA content imaging, 48 h; Potency, µM (titrated, usually from 46.1 µM), inactives show at the highest dose re-replication activation, actives largely listed as activators; hit rate 1.8% among 340,000; AID 624297; further: % of control where 0% means no effect; nearly all actives have a fitted effect of over 55% in size
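Per well, 250 cells were exposed to pinned compound for 48 hr. Nuclear DNA was visualised with Hoechst (40 min, 37 C) and total object intensity recorded by fluorescence scanning.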
An asterisk follows results filed as active; i = inactive; ? = inconclusive; . = no result shown; [ ] = another dose, or the depositor's remark. Compounds with a hit are over-represented: about 7.9% of the library has one in this group of screens. The call rests on the fitted dose curve; in most records, active means well fitted curve in the direction sought with a large enough effect; inconclusive means small, poorly fitted or top-dose-only effect, or another doubt; inactive means no such curve, though single readings can be large; an effect the other way counts as inactive or inconclusive. Potency means the concentration at half of the fitted maximal effect.

SMILES	MCF10A rerep	KB-3-1 cytotox	HT1080 IDH1KD tx	HT1080NT lethal	KB-V1 MDR tox	SW480 rereplic
C(=NNc1nnn(Cc2ccccc2)n1)c1ccccc1	.	?	18µM*	9.2µM*	16µM*	.
COC(C(=O)Nc1ccc(S(=O)(=O)Nc2cccc3ccccc23)cc1)c1ccccc1 (stereo not given)	?	i	-21%	-13%	18µM*	.
COc1ccccc1CCC(=O)Nc1ccc(OC)c(S(=O)(=O)N2CCCCC2)c1	1%	i	-4%	-1%	i	-7%
COC(=O)[C@H](NC(=O)c1cc([C@@H](NC(=O)OC(C)(C)C)C(C)C)sc1N)C(C)C	.	i	-14%	-13%	?	.
CCOc1ccccc1CNC(=O)CCn1ccc2cc(S(=O)(=O)N3CCC(C)CC3)ccc21	.	i	.	.	i	.
Cc1ccc(Nc2nc(N/N=C\c3ccc4c(c3)OCO4)nc(N3CCOCC3)n2)cc1	?	i	26µM*	?	i	4%
O=C(Nc1ccccc1N1CCOCC1)c1ccccc1[N+](=O)[O-]	197%[0.0737 µM]	i	7%	-1%	i	-1%
C[C@H](CO)N1C[C@H](C)[C@@H](CN(C)C(=O)Nc2ccc(C(F)(F)F)cc2)Oc2c(NC(=O)NC3CCCCC3)cccc2C1=O	3.3µM*	?	-22%	-25%	i	-46%
COc1ccc(CNC(=O)CCCCCn2c(=O)[nH]c3ccccc3c2=O)cc1	.	i	.	.	?	.
Cc1ccc(C(=O)Nc2ccc(Cl)cn2)cc1	22%	?	10µM*	16µM*	6.5µM*	-4%
Cc1cc(C)cc(NC(=O)Cn2c(C)cc(C)c(C#N)c2=O)c1	.	i	.	.	?	.
O=C(NC(c1ccc(Cl)cc1)c1c(O)ccc2ccccc12)c1ccccc1 (stereo not given)	?	?	?	?	21µM*	?
Cc1cccc2c(=O)n3c(cc12)-c1[nH]c2ccccc2c1CC3	21µM*	i	-22%	?	i	?
Cn1c(=S)[nH]c2cc(C(=O)N3CCN(C(=O)c4ccccc4)CC3)ccc2c1=O	.	.	1%	12%	.	.
Cc1ccc(NC(=O)CN2C(=O)CCc3cc(S(=O)(=O)N4CCOCC4)ccc32)cc1N(C)C	.	i	.	.	?	.
O=C(CCC1N=C2c3ccccc3N=C(SCc3ccc(F)cc3)N2C1=O)N1CCN(c2ccccc2)CC1 (stereo not given)	.	i	.	.	i	.
COc1cccc(NC(=O)CN(C)C(=O)Cc2n[nH]c(=O)c3ccccc23)c1	0%	i	-5%	-2%	i	-22%
CC1=NN(c2ccccc2)C(=O)/C1=C\C=C\c1ccccc1	?	i	3.7µM*	4.1µM*	i	?
COc1cc(-c2ccc(NC(C)=O)c(OC)c2)ccc1NC(C)=O	9%	i	-12%	-20%	i	0%
CCCCCCCOC(=O)C1=C(C)Nc2ncnn2C1c1cccs1 (stereo not given)	?	i	-15%	-19%	?	1%
CCOc1ccc(CNC(=O)c2cnc(SC)nc2C)cc1	.	i	.	.	i	.
O=C(N/N=C/c1ccc2c(c1)OCO2)c1cc(-c2ccccc2)nc2ccccc12	?	?	-25%	-25%	i	10%
CCOC(=O)c1c(S(=O)(=O)N2CCCC(C(=O)NCc3ccccc3Cl)C2)c(C)n(C)c1C (stereo not given)	.	i	.	.	i	.
O=C(c1ccccc1)N1CCN(Cc2ccccc2)CC1	13µM*	i	-7%	21%	i	17%
CCOC(=O)c1cc(-c2ccc(F)cc2)n(CC(=O)NC2CCCCC2)c1C	.	i	.	.	i	.
SMILES	MCF10A rerep	KB-3-1 cytotox	HT1080 IDH1KD tx	HT1080NT lethal	KB-V1 MDR tox	SW480 rereplic
O=C(Cn1c(SCCOc2ccccc2Cl)nc2ccccc21)N1CCOCC1	.	i	.	.	i	.
O=C(CNC(=O)c1cccs1)c1ccc(F)cc1	23µM*	i	0%	2%	i	?
COc1ccc(-c2c(C)c3ccc(O)cc3oc2=O)cc1	19%	i	-8%	-2%	i	-15%
COc1ccc(-c2csc(NC(=O)c3ccccc3F)n2)cc1	13%	i	3%	7%	i	-7%
CC1CCc2c(sc3ncn4c(SCC(=O)NCc5ccco5)nnc4c23)C1 (stereo not given)	-8%	i	9%	1%	i	-2%
Cc1cc(C(=O)CSc2nnc(-c3ccc(Cl)cc3)n2CC2CCCO2)c(C)n1C (stereo not given)	10%	i	-7%	0%	6.5µM*	2%
O=C(CSc1nc(-c2ccccc2)c(-c2ccccc2)o1)Nc1nncs1	?	i	-15%	-23%	i	5%
O=C(Nc1c(Cl)cc2c(c1Cl)Cc1cc([N+](=O)[O-])ccc1-2)C(Cl)Cl	18µM*	?	0%	-7%	?	?
COc1ccc(C)cc1NC(=O)Cn1c(=O)ccc2cc(S(=O)(=O)N3CCC(C)CC3)ccc21	.	i	.	.	i	.
CCN(CC)c1ccc2c(C)c(-c3ccc(N)cc3)c(=O)oc2c1	3.7µM*	?	-25%	-28%	i	8.2µM*
O=S(=O)(Nc1ccc2c(c1)OCCO2)c1cccc2cccnc12	-4%	i	-3%	2%	16µM*	-8%
CC1(C(=O)NC2CCCCCC2)CCC(=O)N1Cc1ccc2c(c1)OCO2 (stereo not given)	1%	i	-1%	-1%	21µM*	20%
Cc1cc(NC(=O)Cn2c(=O)n(Cc3ccccc3)c(=O)c3ccccc32)no1	12%	i	4%	-1%	7.3µM*	8%
CCOC(=O)C1CCN(C(=O)Cn2ncc3c4ccccc4n(Cc4ccccc4F)c3c2=O)CC1	.	i	.	.	?	.
CC1(C)Cc2c(C#N)c(N3CCN(C(=O)c4ccccc4)CC3)nc(-c3ccco3)c2CS1	13µM*	?	-2%	1%	?	2%
CCOc1ccc(/C=C(\C#N)c2nc(-c3cc4ccccc4oc3=O)cs2)c(OCC)c1	.	i	.	.	i	.
COc1ccc([C@H]2CC(=O)C=C(c3ccc4[nH]ccc4c3)C2)cc1OC	-5%	i	-1%	-10%	i	3%[9.22 µM]
Cc1ccc(NC(=O)c2cc(S(=O)(=O)N3CCOCC3)c(Br)s2)cc1	1%	?	?	-19%	23µM*	2%
COc1ccc(N/N=C(/C(C)=O)N2CCCc3ccccc32)cc1	16%	21µM*	-23%	-26%	i	-10%
CCOc1ccc(-c2cn3ccccc3n2)cc1[N+](=O)[O-]	21µM*	i	16µM*	15µM*	?	?
CC1(C(=O)NS(=O)(=O)C2CC2)CCCN(C(=O)c2ccccc2OC(F)(F)F)C1 (stereo not given)	.	i	11%	22%	i	.
COCCNc1nc(NCc2ccc(C(C)C)cc2)c2sccc2n1	.	i	18µM*	13µM*	i	.
